# Records with an inconclusive call do not appear. Values without a mark were called inactive. Calls follow the shape of the full dose curve.
# Experiment: qHTS assay to identify small molecule agonists of the AP-1 signaling pathway (AID 1159526)
# Conditions: ME-180 (cervical carcinoma) AP-1-bla reporter, beta-lactamase FRET ratio, 5 h; series mostly up to 76.8 µM; activation: at the top concentration
# % is scaled to controls: 0 for no effect and ±100 for the full control effect.
row,Structure (SMILES),activation
1,Cc1cc(C)cc([N+](=O)[O-])c1,-3%
2,COc1cc([N+](=O)[O-])ccc1N,-7.4%
3,CCC(O)C(C)(C)C (stereo not drawn),2.69%
4,OC(CCN1CCCCC1)(c1ccccc1)c1ccccc1,10.7% [at 35.3 µM]
5,Oc1ccccc1Cc1ccccc1O,13.7%
6,O=c1[nH]c(=O)c2[nH]c(=O)[nH]c2[nH]1,-0.69% [at 6.97 µM]
7,CN(C)CCCNCCC#N,-8.05%
8,Cc1ccc2c(c1)c1c3n2CCNC3CCC1 (stereo not drawn),23.7% [at 35.3 µM]
9,C1=CCC(c2ccccc2)CC1 (stereo not drawn),-4.26%
10,Cc1ccccc1OCC1CO1 (stereo not drawn),-1.37%
11,CCCCCCCCCCCCCC(=O)OC,-3.65%
12,OC[C@@H](O)[C@H](O)[C@@H](O)[C@@H](O)CO,6.93%
13,CC(C)COC(=O)CCCCC(=O)OCC(C)C,1.33%
14,CCC1COC(=O)O1 (stereo not drawn),-3.2%
15,CCS(=O)(=O)CCn1c([N+](=O)[O-])cnc1C,-8.55% [at 35.3 µM]
16,CCCCCC1Nc2cc(C(F)(F)F)c(S(N)(=O)=O)cc2S(=O)(=O)N1 (stereo not drawn),3.94% [at 35.3 µM]
17,CCCCCCCCOC(C)=O,4.53%
18,O=C(Nc1cccc(C2=NCCN2)c1)Nc1cccc(C2=NCCN2)c1,-8.47% [at 15.8 µM]
19,CC(=O)OCC(=O)[C@@]1(O)[C@H](OC(C)=O)C[C@H]2[C@@H]3CCC4=CC(=O)C=C[C@]4(C)[C@@]3(F)[C@@H](O)C[C@@]21C,5.86% [at 35.3 µM]

row,Structure (SMILES),activation
1,CNC(=O)C(c1ccccc1)c1ccccc1,-4.6%
2,CC(CC(=O)O)CC(C)(C)C (stereo not drawn),-4.97%
3,CCOc1ccc(NC(=O)OC(C)C)cc1OCC,-3.31%
4,NS(=O)(=O)c1ccccc1OC(F)(F)F,-4.04%
5,CC(=O)c1ccc2c(c1)CCCC2,19.5%
6,CCC1Nc2cc(Cl)c(S(N)(=O)=O)cc2S(=O)(=O)N1 (stereo not drawn),-6.01% [at 35.3 µM]
7,CCCCOC(=O)C(C)OC(=O)CCC (stereo not drawn),-1.65%
8,CC1=NN(c2ccc(S(=O)(=O)O)cc2)C(=O)C1N=Nc1ccccc1 (stereo not drawn),-10.4%
9,C=CCOCC(CO)(COCC=C)COCC=C,-6.34% [at 35.3 µM]
10,Nc1cc(Cl)cc(S(=O)(=O)O)c1O,-1.49%
11,O=C1OC(=O)c2cc(Oc3ccc4c(c3)C(=O)OC4=O)ccc21,-2.33%
12,O=C(Oc1ccccc1C(=O)O)c1ccccc1O,-7.88% [at 35.3 µM]
13,O=C(O)c1ccc(OCCN2CCCCC2)cc1,0.96% [at 35.3 µM]
14,CC(C)CCO,-0.895%
15,COCCOCCOCCOC,-2.16%
16,CC(=O)OC(C(=O)c1ccccc1)c1ccccc1 (stereo not drawn),7.04%
17,N#CCCOCCOCCC#N,1.16%
18,O=C(COCCOCCOCC(=O)Nc1c(I)cc(I)c(C(=O)O)c1I)Nc1c(I)cc(I)c(C(=O)O)c1I,-4.87% [at 35.3 µM]
19,C[CH2][Ge]([Cl])([CH2]C)[CH2]C,-6.2%

# — PubChem BioAssay (Tox21)
